Measurements published in PubChem BioAssay.
Entries with a potency or affinity are not part of this list. Calls of active or inactive are those of the source. Unless noted, no cut-off is given here; in the data, nearly all actives have IC50 up to about 0.98 µM.

target: Calcium-dependent protein kinase 1 (Plasmodium falciparum (isolate 3D7)) (UniProt P62344); test: PfCDPK1 kinase inhibitors, biochemical, TCAMS library (AID 1159585); settings: recombinant PfCDPK1, Kinase-Glo ATP depletion luminescence;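 note: inhibitors leave more ATP so luminescence rises with inhibition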
Sequence (P62344 whole entry, looked up): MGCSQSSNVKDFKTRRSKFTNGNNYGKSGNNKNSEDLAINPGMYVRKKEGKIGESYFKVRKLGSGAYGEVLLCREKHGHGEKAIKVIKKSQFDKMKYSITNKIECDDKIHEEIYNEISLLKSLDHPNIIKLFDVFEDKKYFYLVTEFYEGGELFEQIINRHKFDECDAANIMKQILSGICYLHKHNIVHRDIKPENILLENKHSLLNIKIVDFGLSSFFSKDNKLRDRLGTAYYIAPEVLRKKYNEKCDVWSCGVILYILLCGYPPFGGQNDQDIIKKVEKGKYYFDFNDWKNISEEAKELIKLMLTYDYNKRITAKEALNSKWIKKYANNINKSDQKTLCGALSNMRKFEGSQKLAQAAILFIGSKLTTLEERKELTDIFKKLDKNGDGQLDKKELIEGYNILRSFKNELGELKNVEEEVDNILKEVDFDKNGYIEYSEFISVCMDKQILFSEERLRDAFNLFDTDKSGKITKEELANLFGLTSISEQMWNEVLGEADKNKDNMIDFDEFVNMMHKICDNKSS

outcome, inactive:
CC(Nc1nncc(-c2cccc(F)c2)n1)c1ccc(F)cc1 (stereo not given)
FC(F)(F)c1ccc2nc(-c3cccc(-c4ccc(CNCCc5ccncc5)cc4)c3)[nH]c2c1
CN1CCC(Oc2ccc(CN3CC[C@H](NC(=O)c4ccc(F)c(F)c4)C3)c3ccccc23)C1 (stereo not given in full)
CCC1(C)CC(CCNCc2ccccc2O)(c2ccccc2OC)CCO1 (stereo not given)
COc1ccc(N2CCN(CCCCNC(=O)c3ccc(NC(=O)c4cc(C(F)(F)F)cc(C(F)(F)F)c4)cc3)CC2)cc1OC
COc1ccc2nccc([C@@H](O)CN3CCC(NCc4cc5oc(=O)[nH]c5cc4F)CC3)c2c1
CC(C)CCN=C(N)Nc1ccc(OCCCOc2ccc(NC(N)=NCCC(C)C)cc2)cc1
COC(=O)c1ccc(NC(=O)Nc2cccc(CCNCc3ccccc3)c2)cc1
N#Cc1cccc(NC(=O)Nc2cccc(-c3ccc(-c4nc5ccc(C(F)(F)F)cc5[nH]4)cc3)c2)c1
CC1CCC(C(C)C)C(OC(=O)CSc2nnc3c(n2)[nH]c2ccccc23)C1 (stereo not given)
COC(=O)c1cc(C(=O)CN(Cc2ccccc2)C(C)C)ccc1O
O=C(NCc1ccc(C(=O)NC2CCCCCC2)cc1)c1ccc(O)c(-c2ccc(Cl)c(Cl)c2)c1
COc1ccc(NC(=O)c2ccc3[nH]c(-c4ccc(Cl)cc4)cc3c2)cc1OCCN(C)C
NC(N)=Nc1nc(-c2cccc(NC(=O)NCc3ccc(OC(F)(F)F)cc3)c2)cs1
FC(F)(F)c1ccc2nc(-c3ccc(-c4ccc(CNCCc5ccncc5)cc4)cc3)[nH]c2c1
CN(C(=O)/C=C/c1c(Cl)cccc1Cl)C1CCN(CCCCCNC(=O)/C=C/c2ccc(Cl)c(Cl)c2)CC1
COc1ccc(CCn2c(=N)c(C(=O)NCc3cccnc3)cc3c(=O)n4ccccc4nc32)cc1
COc1cc(F)c2ncc(Cl)c(CCN3CCC(NCc4ccc5c(c4)NC(=O)CS5)CC3)c2c1
Fc1ccc2nc(-c3ccc(-c4cccc(CN5CCN(c6ccncc6)CC5)c4)cc3)[nH]c2c1
O=c1cc(NCCCNCc2cc(Br)ccc2F)[nH]c2ccccc12
O=C(Nc1ccc(S(=O)(=O)N2CCCCCC2)cc1)c1cc(-c2ccccc2O)n[nH]1
CC(C)NCc1cccc(-c2ccc(-c3nc4ccccc4[nH]3)cc2)c1
O=C(NCCCCN1CCC(c2c[nH]c3ccccc23)CC1)c1sc(-c2ccc(C(F)(F)F)cc2)nc1CO
O=C(Nc1ccc(Cl)cc1F)NC1CCN(CCCCCNC(=O)[C@@H]2C[C@H]2c2ccc(Cl)c(Cl)c2)CC1
Cc1ccc2nc(C)cc(Nc3ccccc3O)c2c1
CC(C)c1ccc(-c2nc3ncc(Cl)cc3[nH]2)cc1
COc1cc(-n2cnc3cc(-c4ccc(Cl)cc4)sc3c2=O)ccc1OCCN1CCC(c2cccc(NC(C)=O)c2)CC1
COc1ccc2nccc(N3CCC(CCNCc4ccc5c(n4)NC(=O)CS5)CC3)c2n1
Nc1ncc(-c2ccsc2)c2ccc(-c3cnc[nH]3)cc12
NOCCCCOc1ccccc1
Fc1ccc(-c2cncc(Nc3ccncc3)n2)cc1
COc1ccc2nccc([C@@H](O)CN3CCC(NCc4ccc5sc(=O)[nH]c5c4)CC3)c2c1
CCc1ccc(CN2CCC(CNC(=O)c3cc(-c4cccc(F)c4)cs3)C2)cc1 (stereo not given)
CCOc1ccccc1CNc1nccc(NCCc2cn(C)c3ccccc23)n1
CCCCCCCCCCN1C(=O)C2C(CCCCNC(C)=O)NC3(C(=O)N(Cc4ccc(C(C)(C)C)cc4)c4ccccc43)C2C1=O (stereo not given)
CC(CN)OCn1cnc2c(N)ncnc21 (stereo not given)
O=C(NCCc1ccc(Cl)c(Cl)c1)[C@@H]1CCCN1C(=O)c1ccc(O)c(-c2cccc(C(F)(F)F)c2)c1
COc1cc(C(F)(F)F)cc2[nH]c(CNCCCNc3nc4ccccc4[nH]3)cc12
CC(C)CSc1cc(C(=O)Nc2cc(Cl)ccc2O)ccn1
O=C(NC1CCN(c2ccnc3cc(Cl)ccc23)C1)c1cccc(F)c1 (stereo not given)

target: Plasmodium falciparum protein kinase 6 (PK6, PF3D7_1337100) (UniProt Q8IDW1); test: PfPK6 kinase inhibitors, biochemical, TCAMS library (AID 1159586; call rule not given here); settings: recombinant PfPK6, Kinase-Glo ATP depletion luminescence
Sequence (Q8IDW1 1-305): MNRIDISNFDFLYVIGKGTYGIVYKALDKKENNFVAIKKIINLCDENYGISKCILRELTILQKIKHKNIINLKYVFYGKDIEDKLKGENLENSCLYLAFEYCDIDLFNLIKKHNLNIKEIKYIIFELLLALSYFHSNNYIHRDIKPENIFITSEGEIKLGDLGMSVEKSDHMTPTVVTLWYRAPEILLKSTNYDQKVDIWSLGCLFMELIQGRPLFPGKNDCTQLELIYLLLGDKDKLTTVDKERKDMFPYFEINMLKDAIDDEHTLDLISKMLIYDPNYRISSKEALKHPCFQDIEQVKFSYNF

outcome, inactive:
CC(Nc1nncc(-c2cccc(F)c2)n1)c1ccc(F)cc1 (stereo not given)
FC(F)(F)c1ccc2nc(-c3cccc(-c4ccc(CNCCc5ccncc5)cc4)c3)[nH]c2c1
CN1CCC(Oc2ccc(CN3CC[C@H](NC(=O)c4ccc(F)c(F)c4)C3)c3ccccc23)C1 (stereo not given in full)
CCC1(C)CC(CCNCc2ccccc2O)(c2ccccc2OC)CCO1 (stereo not given)
COc1ccc(N2CCN(CCCCNC(=O)c3ccc(NC(=O)c4cc(C(F)(F)F)cc(C(F)(F)F)c4)cc3)CC2)cc1OC
COc1ccc2nccc([C@@H](O)CN3CCC(NCc4cc5oc(=O)[nH]c5cc4F)CC3)c2c1
CC(C)CCN=C(N)Nc1ccc(OCCCOc2ccc(NC(N)=NCCC(C)C)cc2)cc1
COC(=O)c1ccc(NC(=O)Nc2cccc(CCNCc3ccccc3)c2)cc1
N#Cc1cccc(NC(=O)Nc2cccc(-c3ccc(-c4nc5ccc(C(F)(F)F)cc5[nH]4)cc3)c2)c1
CC1CCC(C(C)C)C(OC(=O)CSc2nnc3c(n2)[nH]c2ccccc23)C1 (stereo not given)
COC(=O)c1cc(C(=O)CN(Cc2ccccc2)C(C)C)ccc1O
O=C(NCc1ccc(C(=O)NC2CCCCCC2)cc1)c1ccc(O)c(-c2ccc(Cl)c(Cl)c2)c1
COc1ccc(NC(=O)c2ccc3[nH]c(-c4ccc(Cl)cc4)cc3c2)cc1OCCN(C)C
NC(N)=Nc1nc(-c2cccc(NC(=O)NCc3ccc(OC(F)(F)F)cc3)c2)cs1
FC(F)(F)c1ccc2nc(-c3ccc(-c4ccc(CNCCc5ccncc5)cc4)cc3)[nH]c2c1
CN(C(=O)/C=C/c1c(Cl)cccc1Cl)C1CCN(CCCCCNC(=O)/C=C/c2ccc(Cl)c(Cl)c2)CC1
COc1ccc(CCn2c(=N)c(C(=O)NCc3cccnc3)cc3c(=O)n4ccccc4nc32)cc1
COc1cc(F)c2ncc(Cl)c(CCN3CCC(NCc4ccc5c(c4)NC(=O)CS5)CC3)c2c1
Fc1ccc2nc(-c3ccc(-c4cccc(CN5CCN(c6ccncc6)CC5)c4)cc3)[nH]c2c1
O=c1cc(NCCCNCc2cc(Br)ccc2F)[nH]c2ccccc12
O=C(Nc1ccc(S(=O)(=O)N2CCCCCC2)cc1)c1cc(-c2ccccc2O)n[nH]1
CC(C)NCc1cccc(-c2ccc(-c3nc4ccccc4[nH]3)cc2)c1
O=C(NCCCCN1CCC(c2c[nH]c3ccccc23)CC1)c1sc(-c2ccc(C(F)(F)F)cc2)nc1CO
O=C(Nc1ccc(Cl)cc1F)NC1CCN(CCCCCNC(=O)[C@@H]2C[C@H]2c2ccc(Cl)c(Cl)c2)CC1
Cc1ccc2nc(C)cc(Nc3ccccc3O)c2c1
CC(C)c1ccc(-c2nc3ncc(Cl)cc3[nH]2)cc1
COc1cc(-n2cnc3cc(-c4ccc(Cl)cc4)sc3c2=O)ccc1OCCN1CCC(c2cccc(NC(C)=O)c2)CC1
COc1ccc2nccc(N3CCC(CCNCc4ccc5c(n4)NC(=O)CS5)CC3)c2n1
Nc1ncc(-c2ccsc2)c2ccc(-c3cnc[nH]3)cc12
NOCCCCOc1ccccc1
Fc1ccc(-c2cncc(Nc3ccncc3)n2)cc1
COc1ccc2nccc([C@@H](O)CN3CCC(NCc4ccc5sc(=O)[nH]c5c4)CC3)c2c1
CCc1ccc(CN2CCC(CNC(=O)c3cc(-c4cccc(F)c4)cs3)C2)cc1 (stereo not given)
CCOc1ccccc1CNc1nccc(NCCc2cn(C)c3ccccc23)n1
CCCCCCCCCCN1C(=O)C2C(CCCCNC(C)=O)NC3(C(=O)N(Cc4ccc(C(C)(C)C)cc4)c4ccccc43)C2C1=O (stereo not given)
CC(CN)OCn1cnc2c(N)ncnc21 (stereo not given)
O=C(NCCc1ccc(Cl)c(Cl)c1)[C@@H]1CCCN1C(=O)c1ccc(O)c(-c2cccc(C(F)(F)F)c2)c1
COc1cc(C(F)(F)F)cc2[nH]c(CNCCCNc3nc4ccccc4[nH]3)cc12
CC(C)CSc1cc(C(=O)Nc2cc(Cl)ccc2O)ccn1
O=C(NC1CCN(c2ccnc3cc(Cl)ccc23)C1)c1cccc(F)c1 (stereo not given)
